# A selection: hits, their analogues and other compounds. The true share with any hit is near 2.4%.
# ClpP mod = qHTS Assay for Activators of ClpP. ATP-dependent Clp protease proteolytic subunit (Bacillus subtilis (strain 168)), P80244. purified B. subtilis ClpP, FRET peptide cleavage, 20 min. Potency, µM (top dose mostly 57.5 µM), for inactives: top-dose activity change, negative = active. actives 1.9% (n = 340,000). AID 651965, 2013; active = well fitted falling curve with a large enough effect; inconclusive = small, poorly fitted or top-dose-only effect; inactive = no such curve, though single readings can be large or run the other way; note: the source files actives as falling curves though it sought activators and does not explain the sign; nearly all actives have a fitted effect of over 65% in size
#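 Buffer: 100 mM Tris/HCl pH8, 100 mM KCl, 0.05% low protease BSA, 2.5% glycerol, 0.01% Tween-20. ClpP 10 microg/mL final; 20 min RT; delta FRET normalized to ADEP and DMSO controls.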
# PTAP TSG101 blk = blocks PTAP/TSG101 interaction to inhibit HIV-1 budding; Q99816; Fluorescence polarization, FITC-PTAP peptide / Tsg101 binding; Potency, µM (top dose mostly 115 µM), for the others: top-dose activity change, negative = inhibition, hits mostly inhibitors; 340,000 tested, under 10 active; AID 493005; active = well fitted inhibition curve with a large enough effect in the main read-out, with a control signal flat, not every such curve was filed as active; inconclusive = small, poorly fitted or top-dose-only effect, or effect the other way, or a change in a side signal; inactive = no such curve, though single readings can be large or run the other way; note: % of control where 0% means no effect
#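 FP read-out: FITC-PTAP peptide, 50 nM final, binding Tsg101 binding domain, 10 uM final; 20 min, r.t.; 10 mM HEPES pH 7.5, 0.15 M NaCl, 0.01% Tween 20, 3 mM EDTA, 0.1 mM TCEP.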
# TDP1 block = TDP1 (human) enzyme inhibition | actives 0.28% (n = 350,000) | Potency, µM (top dose mostly 130 µM), inactives show at the top dose activity change, negative = inhibition, usual class: inhibitors | recombinant TDP1, AlphaScreen DNA substrate cleavage; note: % is set by controls: 0 for no effect and ±100 for the full control effect; nearly all actives have a fitted effect of over 40% in size
# Target sequence (Q9NUW8 whole entry, looked up): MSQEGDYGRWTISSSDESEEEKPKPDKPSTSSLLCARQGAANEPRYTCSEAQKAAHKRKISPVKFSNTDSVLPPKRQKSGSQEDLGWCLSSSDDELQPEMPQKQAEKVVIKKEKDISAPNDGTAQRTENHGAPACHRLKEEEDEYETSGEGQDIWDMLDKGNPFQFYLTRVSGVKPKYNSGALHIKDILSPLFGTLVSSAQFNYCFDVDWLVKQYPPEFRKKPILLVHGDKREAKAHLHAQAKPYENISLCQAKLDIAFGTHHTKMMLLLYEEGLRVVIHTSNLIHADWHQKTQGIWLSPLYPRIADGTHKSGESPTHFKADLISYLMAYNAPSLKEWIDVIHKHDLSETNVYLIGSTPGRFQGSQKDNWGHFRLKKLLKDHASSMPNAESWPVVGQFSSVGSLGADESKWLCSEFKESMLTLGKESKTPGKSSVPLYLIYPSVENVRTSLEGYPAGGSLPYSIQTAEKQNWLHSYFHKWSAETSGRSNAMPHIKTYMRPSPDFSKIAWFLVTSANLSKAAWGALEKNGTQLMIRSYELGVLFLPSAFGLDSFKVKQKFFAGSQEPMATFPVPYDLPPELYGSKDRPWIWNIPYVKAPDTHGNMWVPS
#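 Here, a 5' biotin and 3' phosphotyrosine-FITC DNA oligonucleotide reports Tdp1 activity: intact substrate bridges AlphaScreen beads, while cleavage leaves a 3' phosphate and drops signal. All incubations at room temperature.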
# Rango release inh = inhibition of RanGTP-driven Rango-importin beta dissociation; Biochemical FRET Rango-importin beta, RanGTP-induced dissociation; Potency, µM (titrated, usually from 46.1 µM), inactives show top-dose activity change, negative = inhibition; actives 0.071% (n = 340,000); O95149+P62826; calls by dose curve; note: % of control where 0% means no effect; nearly all actives have a fitted effect of over 45% in size
#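 Quantitative HTS using a FRET biosensor: 0.1 uM Rango, 0.25 uM importin beta, 0.6 uM Ran, 2 mM GTP, 0.2 uM RCC1 final, PBS with DTT, Tween-20 and BSA. Post-read taken 45 min after Ran addition.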
# 12-LOX inh = blocks human arachidonate 12S-lipoxygenase | purified 12hLO, xylenol orange hydroperoxide absorbance | Potency, µM (top dose mostly 108 µM), for inactives: at the highest dose activity change, negative = inhibition, hits mostly inhibitors | actives 1.1% (n = 580,000) | AID 1671190; note: % is set by controls: 0 for no effect and ±100 for the full control effect
#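 Purified human 12hLO (150 nM final) in 25 mM Hepes, 0.01% Triton X-100, pH 7.0 was preincubated 15 min at room temperature with compound. Then 40 uM arachidonic acid was added, 30 min. Hydroperoxide was read by Fe-XO absorbance ratio 573/405 nm.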
# Rango-impB inh = Rango-importin beta binding inhibition; Q14974; AID 540263; Rango CFP/YFP FRET sensor + importin beta, 45 min; actives 0.031% (n = 340,000); Potency, µM (doses to about 92.2 µM), for the others: top-dose inhibition of complex formation; calls by dose curve;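 note: 0% = DMSO wells and 100% = buffer wells lacking importin beta; nearly all actives have a fitted effect of over 15% in size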
#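 Inhibition scored from the CFP 486 nm/YFP 530 nm FRET ratio 45 min after adding 0.125 microM importin beta to 50 nM Rango biosensor preincubated 5 min with compound (room temperature, PBS with DTT, Tween-20, BSA). No-importin wells as positive control.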
# Starred values were filed as active, the others as inactive; u = inconclusive; x = not tested or not shown; [ ] = another dose, or the depositor's remark. Unless noted, calls come from the whole dose curve; as a rule, active = well fitted curve in the direction sought with a large enough effect; inconclusive = small, poorly fitted or top-dose-only effect, or another doubt; inactive = no such curve, though single readings can be large; an effect the other way counts as inactive or inconclusive. Potency is the fitted concentration of half-maximal effect.
SMILES,ClpP mod,PTAP TSG101 blk,TDP1 block,Rango release inh,12-LOX inh,Rango-impB inh
NC(=O)/C(=C\c1ccco1)NC(=O)c1ccco1,1.0%,x,x,x,-3.6%,x
O=C(c1cc(COc2cccc(F)c2)[nH]n1)N1CCC(N2CCSCC2)CC1,x,x,x,x,74.0%,x
Cc1[nH]c2ccccc2c1C(=O)CN1C(=O)C(=O)N(Cc2ccco2)C1=O,28.2µM*,-5.8%,3.8%,8.4%,-6.8%,1.9%
N#Cc1c(N)nc2c(c1-c1cccs1)CCCC2,-19.4%,1.3%,2.7%,-5.5%,9.2%,u
N#Cc1ccc(Oc2ccc(-c3nc4ccccc4nc3-c3ccccc3)cc2)cc1C#N,u,-1.5%,-2.7%,-11.6%,-1.3%,4.3%
COc1ccc(CN2C(=O)C(n3c(C)ccc3C)c3cc(OC(F)(F)F)ccc32)cc1 (configuration not stated),x,x,x,x,39.8µM*,x
O=C(Cc1cccc(F)c1)N1CCC2(CC1)NC(=O)N(Cc1ccccc1Cl)C2=O,x,x,x,x,-5.3%,x
O=CN1CCN(C(=O)c2ccc([N+](=O)[O-])cc2)CC1,-2.6%,-1.1%,0.0%,8.0%,2.3%,-1.6%
COc1ccc(NC(=O)c2cc3c(Cl)nc4ccccc4c3s2)cc1OC,-13.6%,0.1%,0.0%,0.2%,-8.1%,u
COCCNc1nc(NCCOc2ccccc2Cl)c2sc(-c3ccccc3)cc2n1,-26.8%,x,x,x,u,x
CCn1c(CNC(=O)c2ccccc2Br)nnc1SCC(=O)Nc1nncs1,14.1µM*,-0.6%,-5.1%,-1.5%,23.3%,2.8%
Cc1ccc(N2C(=O)CS(=O)C(c3ccccc3)C2=O)cc1C (configuration not stated),x,-1.4%,-2.7%,-4.8%,22.4µM*,-1.1%
CCn1cc(C(=O)NCc2ccco2)c(=O)c2cc(F)c(N3CCN(C(=O)c4ccco4)CC3)cc21,28.2µM*,-5.3%,39.8µM*,6.4%,36.3%,-4.2%
CC(=O)NCCc1ccc(C(=O)Cn2nnc(-c3cccc(F)c3)n2)cc1,x,x,x,x,22.3%,x
CNc1ccccc1C(=O)OC(C)C(=O)Nc1ccc(S(=O)(=O)N2CCCC2)cc1 (configuration not stated),28.2µM*,-0.7%,-2.9%,1.0%,0.0%,0.6%
C[C@@H]1CN(C(=O)Cc2cn3ccsc3n2)CC[C@@]1(O)C1CCOCC1,x,x,x,x,-7.5%,x
CC(=O)Nc1ccc(Sc2ccccc2C(=O)O)cn1,-8.4%,-4.5%,x,-13.2%,2µM*,-5.0%
COC(=O)[C@@H]1C2CC3c4[nH]c5cc(OC)ccc5c4CCN3CC2C[C@H](OC(=O)c2cc(OC)c(OC)c(OC)c2)C1OC (some centres not stated),x,x,19.7%,x,x,x
CCOC(=O)Cn1c(=O)c2c3c(sc2n(CCN(C)C)c1=O)COC(C)(C)C3,x,x,x,x,17.4%,x
CC1(C)CCCN(C(=O)c2coc(=O)c(Br)c2)C1,25.1µM*,-1.4%,6.31µM*,-23.4%,u,-2.4%
COc1ccccc1C(C)NCC(=O)NCC(=O)Nc1ccc(F)c(F)c1F (configuration not stated),x,-0.7%,2.7%,-3.7%,6.8%,0.1%
O=C(NCc1ccc(Cl)cc1)c1ccc2c(c1)NC(=O)C(CS(=O)(=O)Cc1ccc(F)cc1Cl)N2 (configuration not stated),4.2%,x,7.4%,x,u,x
CC(C)CCN1CC(Oc2cccc(C(=O)N3CCOCC3)c2)C1,x,x,x,x,-2.0%,x
COC(=O)CCC(=O)Nc1sc2c(c1C#N)CCCC2,28.2µM*,-0.8%,4.9%,u,-27.2%,-1.4%
Cn1c(=O)cc(C(=O)NC2CCCc3c2[nH]c2ccccc32)c2ccccc21 (configuration not stated),x,x,x,x,39.8µM*,x
SMILES,ClpP mod,PTAP TSG101 blk,TDP1 block,Rango release inh,12-LOX inh,Rango-impB inh
O=C(Nc1cccnc1)c1nc2c(o1)CCN(Cc1ccc3[nH]ccc3c1)CC2,x,x,x,x,3.2%[176 µM],x
Cc1cc(C)c(S(=O)(=O)N2CCN(C(=O)CN3C(=O)NC4(CCCC4)C3=O)CC2)c(C)c1,35.5µM*,-0.9%,-0.4%,4.7%,6.1%,2.8%
CC1(C(=O)NS(=O)(=O)c2cccc(F)c2)CCN1C(=O)c1ccccc1CCc1ccccc1 (configuration not stated),0.3%,x,x,x,7.08µM*,x
CC(C)Cn1nnnc1SC(C)C(=O)c1ccc(Br)cc1 (configuration not stated),x,x,x,x,-4.0%,x
Cc1oc2cc(O)ccc2c(=O)c1-c1cnn(-c2ccccc2)c1,31.6µM*,-0.6%,0.5%,0.7%,-6.6%,-0.3%
O=C(CCc1ccccc1)Nc1nnc(-c2ccccn2)o1,22.4µM*,-0.3%,4.6%,-20.7%,-7.0%,2.5%
O=C(Nc1cccc2ccccc12)N1CCN(c2ccc(F)cc2)CC1,-24.5%,-1.0%,2.4%,-17.3%,-0.4%,1.1%
CCOc1ccc(NC(=S)Nc2ccc3nsnc3c2)cc1,1.6%,-4.5%,-2.7%,u,u,u
Cc1ccc(N2C(=O)[C@@H]3[C@H](C2=O)C2c4ccccc4C=CN2[C@@H]3C(=O)c2ccco2)c(C)c1 (some centres not stated),-4.8%,-9.3%,5.9%,u,14.1µM*,u
Cc1cc2ccccn2c1C(=S)NC(=O)c1ccccc1,4.9%,-0.1%,10.3%,-13.2%,22.4µM*,-4.2%
CCOc1cc(/C=C(\C#N)C(=O)Nc2cccc(C(=O)O)c2)cc(Br)c1OC(=O)c1ccc(OC)cc1,x,-0.4%,-3.5%,u,44.7µM*,u
CCCC(C)(C)NC(=O)c1cc(OC)c(OC)c(OC)c1,x,x,x,x,-4.8%,x
CCN1CCN(c2cc3c(nn2)Oc2ccccc2N3C)CC1,28.2µM*,-8.3%,-5.3%,-3.1%,10.4%,7.2%
O=C(Cc1ccccc1)Nc1cccc(N2C(=O)C=CC2=O)c1,14.1µM*,-2.6%,9.5%,-2.6%,-22.7%,5.3%
CCC/C(=N/NC(=O)C(C)(C)O)c1ccccc1,x,x,x,x,22.3%,x
CSc1c[n+]2c(n1C)CCC2,0.6%,-7.6%,1.0%,4.8%,44.7µM*,2.3%
CCCCCC(=O)Nc1c(-c2ccc(OC)cc2)c(=O)c2ccccc2n1C,25.1µM*,-3.6%,0.0%,11.9%,3.4%,-2.3%
Cc1ccc(SCCNC(=O)c2nccnc2N)cc1,x,x,x,x,-21.3%,x

# High-throughput results: PubChem BioAssay, National Center for Advancing Translational Sciences (NCATS)
